Screening results as filed in PubChem.
Pf growth 48h: Primary qHTS for delayed death inhibitors of the malarial parasite plastid, 48 hour incubation. P. falciparum luciferase growth in erythrocytes, 48 h. Potency, µM (highest dose often 28.7 µM), usual class: inhibitors. 5.9% of 310,000 active
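Luminescence readout; reporter = integrated firefly luciferase in P. falciparum. RBC culture at 2% hematocrit, 0.1% parasitemia final, 37 C/5% CO2; decreased signal taken as growth inhibition.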
Cycloheximide cs: Cycloheximide Counterscreen for Small Molecule Inhibitors of Shiga Toxin. cell reporter, cycloheximide protein synthesis inhibition counterscreen. max response, %. AID 2314, 2010. 12% of 300,000 active; in the data active means max response mostly above about 13%, no sharp cut-off; inactive means mostly below about 14%; further: read at 38.3 µM for the half of the compounds with a filed dose
Shiga toxin inh: A qHTS for Small Molecule Inhibitors of Shiga Toxin | inhibition, % at 38.7 µM | 9.2% of 290,000 active | AID 2315, 2010 | Vero cells, Shiga toxin protein synthesis inhibition reporter; in the data active means inhibition mostly above about 28%, no sharp cut-off; inactive means mostly below about 43%
Pf growth 96h: Primary qHTS for delayed death inhibitors of the malarial parasite plastid, 96 hour incubation; P. falciparum luciferase reporter growth, 96 h; Potency, µM (top dose mostly 28.7 µM), hits mostly inhibitors; 6.9% of 320,000 active; AID 504834, 2011
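96 h incubation, 37 C, 5% CO2, of luciferase-reporter P. falciparum-infected RBCs (2% hematocrit, 0.05% parasitemia final) with test compounds; endpoint luminescence.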
Of the large screens only hits and unclear results are named; the others gave an inactive call. The list is not random: actives were taken first. Their share in the collection is about 21%. Unless noted, the call rests on the fitted dose curve; in most records, active means well fitted inhibition curve with a large enough effect; inconclusive means small, poorly fitted or top-dose-only effect, or another doubt; inactive means no such curve, though single readings can be large or run the other way.

COc1ccc(OC)c(C(=O)N/N=C/c2ccccn2)c1	Cycloheximide cs 30.5, Shiga toxin inh 75.5
COc1ccc(-n2c(SCC(=O)Nc3ncc(Cl)cc3Cl)nc3ccccc32)cc1	Pf growth 48h inconclusive, Pf growth 96h inconclusive
Cc1ccc(NC(=O)CCCn2nc(C)c3c(C)n(-c4ccccc4)nc3c2=O)cc1C	Pf growth 96h inconclusive
Oc1oc(-c2ccccc2)nc1C=NCc1ccncc1	none
COc1ccc(CC(=O)N(C)C2CCCCC2)cc1S(=O)(=O)N1CCOCC1	none
CCOc1ccc(C(=O)CSc2nnc(C3CC3)n2C)cc1	Cycloheximide cs 14.0, Shiga toxin inh 37.3
Cc1sc(NC(=S)NC(=O)c2ccco2)c(C#N)c1C	Cycloheximide cs 15
Cc1cc2c(s1)c1c(C)nn(Cc3ccc(F)cc3)c(=O)c1n2C	none (no result: Cycloheximide cs, Shiga toxin inh)
O=C(CSc1ccc2ccccc2c1)Nc1ncccn1	none
CC1CN(CC(O)COC2CCC(C(C)(C)C)CC2)CC(C)O1 (configuration not stated)	Pf growth 96h inconclusive
Cc1ccc(C(=O)N2CCN(C)CC2)cc1[N+](=O)[O-]	none
CCOC(=O)c1c(NC(=O)c2ccco2)n(C2CCCCC2)c2nc3ccccc3nc12	Pf growth 48h inconclusive, Pf growth 96h 10.4µM
O=C(NC1CCCCC1)C(c1ccc(O)cc1)N(CC1CCCO1)C(=O)C1COc2ccccc2O1 (configuration not stated)	Pf growth 96h 7.4µM (no result: Pf growth 48h)
O=C(COC(=O)c1oc2ccccc2c1COc1ccccc1)NCCN1C(=O)CSC1=O	none
COc1ccc(S(=O)(=O)N2CCCCCC2)cc1NC(=O)CCCOc1ccccc1	Pf growth 48h 9.3µM, Pf growth 96h inconclusive (no result: Cycloheximide cs, Shiga toxin inh)
Cc1ccc(C(=O)Nc2cccc(NC(=O)c3ccc(C)c([N+](=O)[O-])c3)n2)cc1[N+](=O)[O-]	Pf growth 48h 1.7µM, Pf growth 96h inconclusive
CCOC(=O)c1c(C)[nH]c(C)c1C(=O)COC(=O)c1cccc(S(=O)(=O)N(CC)CC)c1	Pf growth 48h 15µM, Pf growth 96h 9.3µM
C1=C(CCNc2ncnc3c2[nH]c2ccccc23)CCCC1	Pf growth 48h inconclusive, Cycloheximide cs 26, Shiga toxin inh 116, Pf growth 96h 0.26µM
CCOc1ccc(NC(=O)CCSc2ccc3ccccc3n2)cc1	Cycloheximide cs 15
COCCN=C1NN=C(c2ccc(NC(C)=O)cc2)CS1	Pf growth 48h inconclusive, Pf growth 96h inconclusive
COc1ccccc1C(=O)NC(CCSC)C(=O)OC(C)C(=O)NC1CC1 (configuration not stated)	none (no result: Cycloheximide cs, Shiga toxin inh)
CC(CCn1cccn1)NC(=O)c1cc(COc2ccc(F)cc2Cl)on1 (configuration not stated)	Pf growth 96h 10µM
Cc1nn(C)c(C)c1CN(Cc1nc(CCC(C)C)no1)C(C)C	Pf growth 48h inconclusive
CN(CC(=O)Nc1cccc(F)c1)CC(=O)N(C)CC(=O)Nc1ccccc1Br	Pf growth 96h inconclusive (no result: Cycloheximide cs, Shiga toxin inh)
O=C(c1ccco1)c1cn(Cc2ccccc2)c2ccccc12	Cycloheximide cs 38, Shiga toxin inh 77 (no result: Pf growth 48h)
COc1ccc(CCNC(=O)C(=O)NCC2OCCN2S(=O)(=O)c2ccccc2)cc1 (configuration not stated)	none
CC(=O)c1cccc(N2C(=NC(=O)C3CCCCC3)SC3CS(=O)(=O)CC32)c1 (configuration not stated)	none
CC1(C)OC(=CC=Nc2ccc(Cl)cc2)OC1(C)C	Pf growth 48h inconclusive, Pf growth 96h inconclusive
COc1cc(N=Nc2c(O)c3ccccc3[nH]c2=O)c(OC)cc1N=Nc1ccccc1	Pf growth 48h 3.29µM, Pf growth 96h 2.33µM
Cc1nn(-c2ccc(F)cc2)c(C)c1/C=C/C(=O)N1CCNC(=O)C1	Pf growth 96h inconclusive
CN(C)C(Cc1ccc(C#N)cc1)C(=O)c1ccccc1 (configuration not stated)	Cycloheximide cs 29
Cc1ccc(CNC(=O)CNC(=O)[C@@H]2Cc3ccccc3CN2)cc1	none
CC1CCCN(CCCNC(=O)c2cn(C)c3ccc(S(=O)(=O)N(C)C4CCCCC4)cc3c2=O)C1 (configuration not stated)	Pf growth 48h 13µM
CCOc1cc(C(=S)N2CCOCC2)ccc1OS(=O)(=O)c1ccccc1[N+](=O)[O-]	Pf growth 48h inconclusive, Pf growth 96h 5.86µM
COc1ccc(OC)c(/C=N/N(CCC#N)C2=NS(=O)(=O)c3ccccc32)c1	Pf growth 96h inconclusive
O=C(Nc1ccc(F)cc1)c1csc(Cc2ccccc2)n1	Cycloheximide cs 55, Shiga toxin inh 104
CCOC(=O)N1CCN(c2nc(-c3ccccc3)c3ccccc3n2)CC1	Pf growth 48h 10µM, Pf growth 96h inconclusive
CCCC(C)C(=O)Nc1ccc(Cl)cn1 (configuration not stated)	Cycloheximide cs 8.0, Shiga toxin inh 47 (no result: Pf growth 96h)
COc1cc(/C=N/OCC(=O)NC2CCCCC2)ccc1OCc1ccccc1	Cycloheximide cs 55, Shiga toxin inh 152, Pf growth 96h inconclusive
O=C(O)c1cccc2c1C(=O)N(c1ccccc1)C2	Pf growth 48h inconclusive
Cc1ccc(NC(=O)c2cccs2)cc1NC(=O)c1cccc(F)c1	Pf growth 96h inconclusive
O=C(c1ccc(-c2nnc(-c3ccccc3)o2)cc1)N1CCCCCC1	Shiga toxin inh 83
COc1ccc(S(=O)(=O)N2CCC(C(=O)Nc3ccccc3N3CCCC3)CC2)cc1OC	Pf growth 48h inconclusive, Pf growth 96h 12µM
CCc1nn(CCCC(=O)NCc2ccccc2C)c(=O)c2cc3occc3n12	none
CCCN(CC(=O)Nc1ccccc1OC)C(=O)c1cccc(S(=O)(=O)NCc2ccccc2)c1	Pf growth 48h inconclusive, Pf growth 96h 10µM (no result: Cycloheximide cs, Shiga toxin inh)
Cc1cc(OC(C)C(=O)NCCCN2CCOCC2)c2c(C)c(C)c(=O)oc2c1 (configuration not stated)	none
CC(Oc1ccc2c(=O)c(-c3ccc(Cl)cc3)c(C(F)(F)F)oc2c1)C(=O)O (configuration not stated)	Pf growth 48h 10.4µM
COc1ccc(CCC(=O)NC2CCCCC2)cc1	Pf growth 96h 14.7µM
Cc1cc(Cl)ccc1OCc1nnc(-c2ccccc2C)o1	none (no result: Cycloheximide cs, Shiga toxin inh)
Nc1c(C(=O)N/N=C/c2ccc(OCc3ccccc3)cc2)cnn1-c1ccccc1	none
COc1cccc(Sc2nc(-c3ccccc3)ncc2S(C)(=O)=O)c1	Cycloheximide cs 31, Shiga toxin inh 50, Pf growth 96h 9.3µM (no result: Pf growth 48h)
O=C(CNC(=O)c1ccco1)NCC(=O)OCc1ccc(F)cc1	Pf growth 96h 3.3µM
Cc1ccc(S(=O)(=O)NCC(=O)N(CC(=O)NCc2ccco2)Cc2ccco2)cc1	Pf growth 96h 13µM
COc1ccc(CNC(=O)COc2ccc(S(=O)(=O)N3CCCCC3)cc2Cl)cc1	Pf growth 48h 13µM
N#CCSc1nnc(-c2cccnc2)n1-c1ccccc1	none
O=C1C2C3C=CC(C4CC34)C2C(=O)N1/N=C/c1ccc(-c2ccc(F)cc2[N+](=O)[O-])o1 (configuration not stated)	Cycloheximide cs 31, Pf growth 96h 4.7µM (no result: Pf growth 48h)
O=C(NC1CCCCCCC1)c1ccc2c(c1)N(Cc1ccc(F)cc1)C(=O)CS2=O (configuration not stated)	Pf growth 48h 11.7µM, Pf growth 96h inconclusive
CCOc1cc(C2C(C#N)=C(N)OC(C)=C2C(C)=O)c(Br)c(Br)c1OC(C)C (configuration not stated)	Pf growth 48h 3.3µM, Pf growth 96h 8.3µM
Cc1ccc(C(=O)Nc2ccc(C(=O)N/N=C/c3ccccn3)cc2)cc1	Pf growth 48h inconclusive, Cycloheximide cs 25, Shiga toxin inh 31
Cc1ccc2nc3sc(=O)sc3nc2c1	none (no result: Pf growth 48h, Pf growth 96h)
CN1C(=O)C(Cc2c[nH]c3ccccc23)NC1=S (configuration not stated)	Cycloheximide cs 30, Shiga toxin inh 47 (no result: Pf growth 48h, Pf growth 96h)
CS(=O)(=O)c1ccc(NCC2CCCO2)c([N+](=O)[O-])c1 (configuration not stated)	Pf growth 96h inconclusive
CCCNC(=O)/C=C/c1ccc(S(=O)(=O)Nc2ccccc2OC)cc1	Pf growth 96h 9.28µM
Cc1ccc(C2=NNC(=O)C(P(=O)(c3ccccc3)c3ccccc3)C2)cc1 (configuration not stated)	Pf growth 96h inconclusive
